Most compounds without a hit are left out; they make up all but 27% or so of the library.
Cav3 T inh: human Cav3.2 channel inhibition, primary screen. AID 449739. O95180. B-score at 10 µM. Cav3.2-expressing cells, Fluo-4 calcium fluorescence FDSS; stronger effect = lower value. 100,000 tested, 4% active;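 active = single-dose well whose peak fluorescence ratio is a statistical outlier from its plate by either plate-standardised score or position-corrected B-score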
CYP2C19 act: activators of human cytochrome P450 2C19; P33261; recombinant CYP2C19, luciferin-H EGE luminescence; stronger effect = higher value; 0 = fully inhibited enzyme, 1 = untreated enzyme; activation factor at 5 µM; 96,000 tested, under 10 active; AID 1025;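 active = activation factor of at least 2 at 5 µM in the primary screen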;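 also: 0 = wells with 2.5 mM tranylcypromine and 1 = vehicle-only wells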
Target sequence (P33261 whole entry, looked up): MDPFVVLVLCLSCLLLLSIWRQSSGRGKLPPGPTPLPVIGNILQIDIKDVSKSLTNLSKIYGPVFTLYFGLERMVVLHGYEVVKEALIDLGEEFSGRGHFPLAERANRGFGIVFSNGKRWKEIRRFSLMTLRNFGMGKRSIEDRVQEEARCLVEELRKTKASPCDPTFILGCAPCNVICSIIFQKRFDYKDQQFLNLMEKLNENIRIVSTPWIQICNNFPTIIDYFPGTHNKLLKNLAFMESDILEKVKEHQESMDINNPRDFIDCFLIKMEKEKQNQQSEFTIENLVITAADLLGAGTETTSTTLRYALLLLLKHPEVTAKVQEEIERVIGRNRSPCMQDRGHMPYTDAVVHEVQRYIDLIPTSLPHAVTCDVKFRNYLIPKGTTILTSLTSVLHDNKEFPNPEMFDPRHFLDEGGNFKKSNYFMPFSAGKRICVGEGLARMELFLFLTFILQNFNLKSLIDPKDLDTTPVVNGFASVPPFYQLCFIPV
CYP2C9 inhib: blocks human cytochrome P450 2C9; P11712; CYP2C9 Supersomes, luciferin-H conversion, luminescence; inhibition, % at 5 µM; 96,000 tested, 20% active;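 active = blocking of liver enzyme CYP2C9 beyond about 50% at 5 µM, limit read from the data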
CYP2C9 act: increases human cytochrome P450 2C9 activity; 96,000 tested, 1.4% active; recombinant CYP2C9, luciferin-H conversion, luminescence; stronger effect = higher value; factor 1 = untreated enzyme, 0 = blocked; activation factor at 5 µM;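 active = activation factor of 2 or more for CYP2C9 at a 5 µM dose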;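 also: 0 = sulfaphenazole-blocked wells and 1 = vehicle-only wells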
CYP2C19 inhib: blocks human cytochrome P450 2C19; AID 778; P33261; inhibition, % at 5 µM; CYP2C19 Supersomes, luciferin-H EGE luminescence, 30 min; 96,000 tested, 21% active;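 active = CYP2C19 inhibition above a set limit at 5 µM in the primary screen, cut at about 50% in these data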;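 also: plate controls were negative control wells for no effect and 2.5 mM tranylcypromine positive control for full effect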
An asterisk follows results filed as active.

`Cc1ccc(CCN2C(=O)CCC2(C)C(=O)NCc2cccnc2)cc1` (stereo not given) gave Cav3 T inh 0.84, CYP2C19 act 0.9, CYP2C9 inhib 18, CYP2C9 act 0.8 and CYP2C19 inhib 11.
CC(=O)Nc1ccc(-n2nnnc2SCC(=O)N2CCN(C(=O)c3ccco3)CC2)cc1 was read as Cav3 T inh 1.2, CYP2C19 act 0.9, CYP2C9 inhib 10, CYP2C9 act 0.9 and CYP2C19 inhib 10.
Screening CC(C)(C)OC(=O)N1CCC[C@H]1c1nnc(SCc2c(F)cccc2Cl)o1 returned Cav3 T inh -2.6, CYP2C19 act 0.6, CYP2C9 inhib 76*, CYP2C9 act 0.2 and CYP2C19 inhib 45.
Screening Cc1cc(C)nc(N2CCC(CNC(=O)CCc3ccccc3)CC2)n1 returned Cav3 T inh -0.038, CYP2C19 act 0.8, CYP2C9 inhib 22, CYP2C9 act 0.8 and CYP2C19 inhib 19.
CN(C)S(=O)(=O)c1ccc(C(=O)OCn2nnc3ccccc3c2=O)cc1 was read as Cav3 T inh 0.14, CYP2C19 act 1, CYP2C9 inhib 59*, CYP2C9 act 0.4 and CYP2C19 inhib 5.
COc1cccc(/C=N\NC(=O)c2cc(OCC(F)(F)F)ccc2OCC(F)(F)F)c1 was read as CYP2C19 act 0.9, CYP2C9 inhib 20, CYP2C9 act 0.8 and CYP2C19 inhib 12.
For CCNC(=O)CN(c1ccc(OC)c(OC)c1)S(=O)(=O)c1ccccc1 the results were Cav3 T inh 0.5, CYP2C19 act 0.9, CYP2C9 inhib -9, CYP2C9 act 1.1 and CYP2C19 inhib 8.
Screening O=C(NCC1CCCO1)c1ccc(CS(=O)(=O)c2c(Cl)cccc2Cl)o1 (stereo not given) returned Cav3 T inh -0.75, CYP2C19 act 0.5, CYP2C9 inhib -87, CYP2C9 act 1.9 and CYP2C19 inhib 54*.
For COC(=O)C(C)N(C(=O)c1ccc(Cl)cc1)c1c(C)cccc1C (stereo not given) the results were Cav3 T inh -6.6*, CYP2C19 act 0.6, CYP2C9 inhib 32, CYP2C9 act 0.7 and CYP2C19 inhib 36.
Screening Cc1oc(-c2ccccc2F)nc1CS(=O)(=O)CC(=O)N1CCCCCC1 returned Cav3 T inh 0.64, CYP2C19 act 0.7, CYP2C9 inhib 81*, CYP2C9 act 0.2 and CYP2C19 inhib 28.
COc1ccc(-n2nnnc2SCC(=O)Nc2nnc(C)s2)cc1 was read as Cav3 T inh 2.3, CYP2C19 act 0.8, CYP2C9 inhib 54*, CYP2C9 act 0.5 and CYP2C19 inhib 16.
`c1ccc(Oc2cccc(CN3CCOCC3)c2)cc1` gave Cav3 T inh -0.015, CYP2C19 act 0.2, CYP2C9 inhib 16, CYP2C9 act 0.8 and CYP2C19 inhib 77*.
CSC1=N/C(=C\c2ccccc2F)C(=O)S1 was read as CYP2C19 act 0.4, CYP2C9 inhib 4, CYP2C9 act 1 and CYP2C19 inhib 63*.
NC(=O)C[C@@H]1N[C@]2(C(=O)Nc3ccccc32)[C@@H]2C(=O)N(c3cc(C(F)(F)F)ccc3Cl)C(=O)[C@H]12 was read as Cav3 T inh 0.64, CYP2C19 act 0.8, CYP2C9 inhib 25, CYP2C9 act 0.7 and CYP2C19 inhib 24.
For CC(O)c1n(C)c(Cl)c[n+]1C (stereo not given) the results were CYP2C19 act 1, CYP2C9 inhib -21, CYP2C9 act 1.2 and CYP2C19 inhib -3.
`O=C(CSCc1ccccc1Cl)Nc1ccc2c(c1)OCCO2` gave Cav3 T inh -1.4, CYP2C19 act 0.7, CYP2C9 inhib 60*, CYP2C9 act 0.4 and CYP2C19 inhib 26.
`COC(=O)c1cnc(SC)nc1C` gave CYP2C19 act 0.8, CYP2C9 inhib 5, CYP2C9 act 0.9 and CYP2C19 inhib 24.
C/C(Cl)=C/CSc1nn2c(=O)c3ccccc3nc2s1 was read as Cav3 T inh -0.87, CYP2C19 act 0.3, CYP2C9 inhib 82*, CYP2C9 act 0.2 and CYP2C19 inhib 74*.
Screening COc1ccc(CCNC(=O)C2CCCN(S(=O)(=O)c3cccc4nonc34)C2)cc1OC (stereo not given) returned CYP2C19 act 0.7, CYP2C9 inhib -2, CYP2C9 act 1 and CYP2C19 inhib 27.
For CC(=O)C1=C(C)Nc2ncnn2C1c1ccc(Cl)cc1Cl (stereo not given) the results were Cav3 T inh -0.36, CYP2C19 act 0.3, CYP2C9 inhib 30, CYP2C9 act 0.7 and CYP2C19 inhib 68*.
For N#CCn1nnc(-c2ccc3c(c2)OCO3)n1 the results were CYP2C19 act 0.3, CYP2C9 inhib 21, CYP2C9 act 0.8 and CYP2C19 inhib 67*.
`CCOC(=O)C1C(C)N=C2SCC(=O)N2C1c1cccc(Br)c1` (stereo not given) gave Cav3 T inh -2.8, CYP2C19 act 0.1, CYP2C9 inhib 85*, CYP2C9 act 0.2 and CYP2C19 inhib 85*.
Screening CC(C)(C)OC(=O)NCCCC1=CC2=CC(=O)C(C)(OC(=O)c3ccc(Cl)nc3)C(=O)C2=CO1 (stereo not given) returned Cav3 T inh 0.077.
`Cc1ccc(Oc2ccc(S(=O)(=O)N3CCOCC3)cc2C(N)=O)c(-n2nc3ccccc3n2)c1` gave CYP2C19 act 0.8, CYP2C9 inhib 45, CYP2C9 act 0.6 and CYP2C19 inhib 23.
`COc1ccc(Cl)cc1NC(=O)C(C)Sc1n[nH]c(N)n1` (stereo not given) gave CYP2C19 act 0.6, CYP2C9 inhib -129, CYP2C9 act 2.3* and CYP2C19 inhib 40.
`COc1ccc(C(=O)NC(Nc2ccccc2)C(Cl)(Cl)Cl)cc1` (stereo not given) gave Cav3 T inh -1.6, CYP2C19 act 0.6, CYP2C9 inhib 85*, CYP2C9 act 0.2 and CYP2C19 inhib 36.
`CCOc1cc(/C=N/NC(=O)c2cccc([N+](=O)[O-])c2)ccc1OS(=O)(=O)c1ccccc1` gave Cav3 T inh -3.3, CYP2C19 act 0.4, CYP2C9 inhib 59*, CYP2C9 act 0.4 and CYP2C19 inhib 57*.
Screening Cc1cccc(C)c1NC(=O)C(NC(=O)c1ccccn1)c1ccc([N+](=O)[O-])cc1 (stereo not given) returned Cav3 T inh -2.8, CYP2C19 act 1, CYP2C9 inhib -13, CYP2C9 act 1.1 and CYP2C19 inhib 2.
Cc1ccc(-n2nnnc2SCCNS(=O)(=O)c2ccccc2)cc1C was read as Cav3 T inh -3.4, CYP2C19 act 0.3, CYP2C9 inhib -96, CYP2C9 act 2* and CYP2C19 inhib 75*.
Screening CCn1c(SCC(=O)Nc2nc(-c3ccc(C)cc3)cs2)nnc1-c1ccccc1O returned Cav3 T inh -3.8, CYP2C19 act 0.4, CYP2C9 inhib 72*, CYP2C9 act 0.3 and CYP2C19 inhib 57*.

Assay outcomes as filed in PubChem BioAssay.
